Rows were chosen to be rich in hits. Some 0.65% of all compounds tested hit in one or more screens of this group.
PrP 5UTR inh – inhibition of PrP 5' UTR reporter expression; cell-based PrP 5' UTR mRNA reporter, plate reader; inhibition, % (concentration not given with the values); actives 0.35% (n = 340,000); AID 488862; in the data active = inhibition above about 52%; note: 0 = median of the neutral control wells
BH1578 lux ind – inducers of Vibrio cholerae quorum light production without autoinducers; activation, % at 18.7 µM; V. cholerae BH1578 lux reporter, luminescence, 6 h; actives 0.16% (n = 350,000); in the data active = activation mostly above about 9.7%, no sharp cut-off; inconclusive = no clear call, values can overlap the other calls; inactive = mostly below about 3.7%
Mtb UGM inh – inhibitors of M. tuberculosis UDP-galactopyranose mutase; inhibition, % at 10 µM; purified UGM, fluorescence polarization probe displacement; P9WIQ1; actives 0.06% (n = 320,000); in the data active = inhibition above about 10%, passing the limit was not always enough; inconclusive = no clear call, values can overlap the other calls
Target sequence (P9WIQ1 whole entry, looked up): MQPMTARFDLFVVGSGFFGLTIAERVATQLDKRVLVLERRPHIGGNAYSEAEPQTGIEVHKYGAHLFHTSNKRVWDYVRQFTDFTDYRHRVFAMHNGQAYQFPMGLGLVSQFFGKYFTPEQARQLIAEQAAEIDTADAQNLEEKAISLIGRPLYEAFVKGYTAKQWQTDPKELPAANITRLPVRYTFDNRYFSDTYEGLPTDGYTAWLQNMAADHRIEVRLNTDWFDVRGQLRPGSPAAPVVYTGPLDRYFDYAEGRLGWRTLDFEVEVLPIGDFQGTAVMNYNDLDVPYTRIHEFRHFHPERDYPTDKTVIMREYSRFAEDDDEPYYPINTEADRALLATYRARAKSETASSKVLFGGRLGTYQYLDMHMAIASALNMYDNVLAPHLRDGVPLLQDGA
Y pestis TopoI – inhibitors of Yersinia pestis topoisomerase I. Y. pestis Topo-I cleavage product accumulation, plate reader. activity, % at 10 µM. actives 0.064% (n = 360,000); in the data active = activity above about 50%, passing the limit was not always enough; inconclusive = no clear call, values can overlap the other calls
TcdB GH inh – TcdB glycohydrolase inhibition | P18177 | TcdB glycohydrolase enzymatic assay, plate reader | inhibition, % at 9.99 µM | actives 0.24% (n = 350,000); in the data active = inhibition above about 10%
PrP 5UTR single – prion 5' UTR mRNA inhibition, cherry-pick retest. shares compounds with PrP 5UTR inh. cell-based prion protein 5' UTR reporter, plate reader. inhibition, % at 2.5 µM. actives 48% (n = 1,100); in the data active = inhibition above about 54%; inconclusive = no clear call, values can overlap the other calls
Numbers without * were called inactive; i = inactive; ? = inconclusive; nt = not tested or not shown.

SMILES	PrP 5UTR inh	BH1578 lux ind	Mtb UGM inh	Y pestis TopoI	TcdB GH inh	PrP 5UTR single
O=S(=O)(NCC[C@@H]1CC[C@@H](NS(=O)(=O)c2ccccc2Cl)[C@H](CO)O1)c1ccc(F)cc1	nt	nt	nt	nt	-1	nt
CCC(=O)N1[C@@H]2c3ccc(-c4ccc(F)cc4)c(=O)n3C[C@@H]2[C@@H](CO)[C@@H]1C(=O)N(C)C	nt	nt	nt	nt	-1	nt
CNc1nc2c(C)cccn2c(=O)c1C=NCc1ccccc1	78*	i	-2	1	nt	4
CC(C)(C)C(=O)Nc1cc2nn(-c3ccccc3)nc2cc1Cl	86*	1	nt	-4	nt	73*
O=C(/C=C/c1ccccc1)Nc1cccc(C(=O)O)c1	80*	2	2	6	-1	82*
COc1c(C=O)c2c(c(OC)c1OC)-c1ccc(OC)c(=O)cc1C(NC(C)=O)CC2 (stereo not given)	58*	-1	nt	5	1	86*
CN(C)CCNc1ccc2ncn3c4ccc(O)cc4c(=O)c1c23	93*	i	nt	-42	-11	60*
CO[C@H](CN(C)C(=O)C1CCOCC1)[C@@H](C)CN(C(=O)Nc1ccc(F)cc1)[C@H](C)CO	nt	nt	nt	nt	-1	nt
Cc1cnc(N)c2c(=O)oc3ccccc3c12	-24	i	0	4	0	nt
CCOc1ccc(OCC(=O)Nc2cccc(S(=O)(=O)NC3=NCCC3)c2)cc1	0	-4	nt	1	1	nt
CCCc1cc2c(=O)c(-c3cscn3)c(C(=O)OCC)oc2cc1O	-19	0	0	-3	2	nt
COc1cc2c(c(OC)c1OC)-c1ccc(SC)c(=O)cc1C(NC(=O)c1ccccc1)CC2 (stereo not given)	56*	i	nt	16	3	83*
COc1cccc(-c2ccc3c(c2)[C@@H]2[C@@H](CCN2C(=O)CN2CCOCC2)[C@@H](CO)N3)c1	nt	nt	nt	nt	1	nt
CC1=CC(C)CC(C)OC(=O)CC(c2ccc(O)cc2)NC(=O)C(Cc2c(Br)[nH]c3ccccc23)N(C)C(=O)C(C)NC(=O)C(C)C1 (stereo not given)	74*	i	nt	12	2	95*
CC(=O)OCCCCCCCCCCC[N+]1(C)CCCCC1	-24	0	-1	4	1	nt
O=C(O)Cc1sc(Nc2ccc(Cl)cc2)nc1-c1cccs1	88*	nt	nt	nt	0	-24
COc1ccc(N2CC(C(=O)Nc3cccc(S(=O)(=O)N4CCCC4)c3)CC2=O)c(OC)c1 (stereo not given)	-7	i	nt	-11	0	nt
Cn1c(CCNC(=O)c2ccco2)nc2cc(NC(=O)C3CCCCC3)ccc21	-12	-1	-1	5	nt	nt
C[C@H]1CN([C@@H](C)CO)C(=O)c2cc(C#CC3CC3)cnc2O[C@H]1CN(C)Cc1ccccc1C(=O)O	nt	nt	nt	nt	0	nt
O=C(Nc1ccc(N2CCOCC2)cc1)c1cnccn1	44	i	1	3	1	nt
C/C=C/COC(=O)c1[nH]c2c(c1C)C(=O)CC(c1ccco1)C2 (stereo not given)	62*	i	0	-8	0	85*
CN(C)C(=O)[C@H]1[C@H](CO)[C@H]2Cn3c(ccc(C4=CCCCC4)c3=O)[C@@H]1N2Cc1cccnc1	nt	nt	nt	nt	0	nt
CN(C(=O)C12CC3CC(CC(C3)C1)C2)C1(C)CCS(=O)(=O)C1 (stereo not given)	-8	0	1	-4	nt	nt
CC1=C([N+](=O)[O-])C(c2cccc(Br)c2)C2=C(N1)c1ccccc1C2=O (stereo not given)	54*	nt	-1	-27	nt	71*
C[C@@H]1O[C@@H](O[C@H]2C[C@@H](O)[C@]3(CO)[C@@H]4C(CC[C@]3(O)C2)[C@@]2(O)CC[C@H](C3COC(=O)C3)[C@@]2(C)C[C@H]4O)[C@H](O)[C@H](O)[C@H]1O (stereo not given in full)	48	i	1	0	0	nt
SMILES	PrP 5UTR inh	BH1578 lux ind	Mtb UGM inh	Y pestis TopoI	TcdB GH inh	PrP 5UTR single
CCCOc1ccc2cc(-c3ccccn3)c(=O)oc2c1	78*	i	-2	-2	0	57*
COC(=O)c1ccccc1NC(=O)Cn1c(-c2nonc2N)nc2ccccc21	70*	0	4	16	0	91*
Cc1cc(=O)n2nc(N3CCCC(C(=O)N4CCOCC4)C3)sc2n1 (stereo not given)	2	i	-1	0	nt	nt
N#Cc1cnn(-c2ccccc2)c1NC(=O)CN1CCOCC1	nt	-1	0	-6	2	nt
CC(C)C#Cc1ccc([C@@H]2[C@@H](CO)N3CCCCN(C(=O)Nc4ccccc4)C[C@@H]23)cc1	nt	nt	nt	nt	1	nt
Cn1cccc1/C=C(/C#N)c1ccc(F)cc1	80*	0	0	-2	0	-20
O=C1CN(C(=O)c2ccc(F)c(S(=O)(=O)N3CCOCC3)c2)c2ccccc2N1	59*	0	1	-1	0	36
COCC(=O)N(C)C[C@H]1Oc2ncc(C#Cc3ccccc3)cc2C(=O)N([C@@H](C)CO)C[C@H]1C	nt	nt	nt	nt	0	nt
COc1ccccc1S(=O)(=O)N[C@@H]1CC[C@H](CCn2cc(C3CC3)nn2)O[C@H]1CO	nt	nt	nt	nt	-1	nt
C[C@@H]1CN([C@H](C)CO)C(=O)c2cccc(NC(=O)c3ccc(-c4nccs4)cc3)c2O[C@@H]1CN(C)C(=O)Nc1ccc2c(c1)OCO2	nt	nt	nt	nt	0	nt
CCN(CC)C(=O)c1ccc(NC(=O)c2cccc(C(F)(F)F)c2)cc1	78*	i	1	-9	1	-12
Cc1cc(C2=NNC(=NC3CC3)SC2)c(C)n1-c1ccccc1F	94*	0	3	1	1	96*
Cc1ccc(C(=O)Nc2ncc([N+](=O)[O-])s2)cc1	71*	3	5	-6	21*	73*
CCOc1ccc(C(=O)NC(=S)Nc2cccc(S(=O)(=O)NC3=NCCC3)c2)cc1	54*	i	1	38	1	?
O=C(NCCc1ccccc1F)c1ccc2c(c1)OCCO2	89*	0	4	12	-1	93*
COC(=O)C[C@H]1C=C[C@H](NS(=O)(=O)c2ccc(OC)cc2)[C@@H](CO)O1	nt	nt	nt	nt	-2	nt
COC(=O)c1ccc(CN2C(=O)NC(CC(C)C)C2=O)cc1 (stereo not given)	81*	-1	-1	-2	0	-1
O=[N+]([O-])c1nn(-c2ccc3c(c2)OCCO3)n(O)c1=Nc1ccccc1	81*	0	3	-3	1	78*
CC1=CC2OC3CC4OC(=O)C=CC=CC(=O)OCCC(C)C(O)C(=O)OCC2(CC1)C4(C)C31CO1 (stereo not given)	94*	i	nt	6	2	93*
O=C(Nc1ccc(N2CCOCC2)cc1)c1cnsn1	68*	1	nt	-6	nt	77*
COc1ccc2c(=O)cc(-c3cccnc3)oc2c1OC	54*	0	1	-7	1	-5
O=C(NC1CCCCC1)c1cc(C(=O)c2ccccc2Br)c[nH]1	71*	-1	0	-3	1	-13
